Numbering of substitutions follows the chain as printed. The full ranking holds about 24,000 sequences; the median of “enrichment r” is about 0.99, and the highest 2% start at about 3.7. The list comes from a sample in which the highest values are over-represented; it also holds similar and randomly drawn sequences.

The labels stand for the following.
B1: chr1:163117127:163117128:-_ENSG00000143248_ENST00000313961|hu_hu|motif|central (ssRNA)
RNA: GGGAGUUCUACAGUCCGACGAUCGCAGGGUUAUUAUGGAGGAAAUAACUCACAGGAUGAUUUCAUAGCCUGGCUAAAUUACGGCUUGAUUAACUCCUGAUAAAACUCAGAGCGCACAAAGCGAGGCAGAGAAUCCUUUUCCAUCAACAGAGGAUUGAGCAUCA
B2: chr7:140404665:140404666:+_ENSG00000090266_ENST00000247866|hu_hu|hu_hu_hu_mus_False|28_98 (ssRNA)
RNA: GGGAGUUCUACAGUCCGACGAUCUGCUCCUACUCGUAGGCUGAGUCUACAGUGUCAGUCCUCGUCAUCAGGAGGGAUUCCCAGUUCUUCAUCUGUCCACUGUGAAGGAUCAGGAUAUGAAAAGUGACCCAGCACAGCAUCCGACAACAGAGGAUUGAGCAUCA
B3: chr9:34402745:34402746:-_ENSG00000164970_ENST00000297620|hu_hu|motif|central (ssRNA)
RNA: GGGAGUUCUACAGUCCGACGAUCGGGGACGACCAGCCUUGUUCGGGCCAUGACAUUGUUCUUCUUGGGUUGCUGGUUGACAGGGCGGCCCAUGCUGCCAUUCUUCAGGGAGCCCUUCCGGGCCAGCUCCCGCUGCUUCUCCUCCAACAGAGGAUUGAGCAUCA
B4: chr2:153237265:153237266:-_ENSMUSG00000061411_ENSMUST00000109784|mus_mus|mus_mus_mus_hu_False|1_98 (ssRNA)
RNA: GGGAGUUCUACAGUCCGACGAUCAAAAAAAAAAAAAGAAAAGUGUCCUUGUGCCCAAAGUCUCAGGUGCUUGGAGUGUGGCUAGAAACAGCUCUUUUGGAUCCCACCUCUUUCAAAAACAAAAUGUACCAACUGGUAGGCAGGCAACAGAGGAUUGAGCAUCA
B5: chr2:153237265:153237266:-_ENSMUSG00000061411_ENSMUST00000109784|mus_mus|mus_mus_mus_hu_False|98_98 (ssRNA)
RNA: B4 RNA with A137G, G138A, C140G, A141C, G142A
B6: chr2:153237265:153237266:-_ENSMUSG00000061411_ENSMUST00000109784|mus_mus|mus_mus_mus_hu_False|1_108 (ssRNA)
RNA: B4 RNA with A32G, G37A
B7: chr11:86532819:86532820:-_ENSMUSG00000047126_ENSMUST00000103186|perfect_dup|FALSE|FALSE (ssRNA)
RNA: GGGAGUUCUACAGUCCGACGAUCCAUGGCUCUGAGACAUUCUAGGGAGUCUUCUACUGAUAAGGAACCAAAGUAGUUGACUAACCACUCAGGGUUAAGAAGAUGGGUGUGAACCACUGCACGUUUUAUAUCAUAUAAAUCAGUCAACAGAGGAUUGAGCAUCA
B8: chr1:39494564:39494565:+_ENSG00000168653_ENST00000372967|hu_hu|hu_hu_hu_mus_True|18_38 (ssRNA)
RNA: GGGAGUUCUACAGUCCGACGAUCAUGCAUUCGCCUCAUCGUUUUGUACCGAAGCAAGCACUCUUCGAAGUCAUCGAACUCUAUCUUGCACUCCUUUUCUGCCCGAGUCCCACCGAUUCCAUGUGCACACUCUAUCCACUCUUUCAACAGAGGAUUGAGCAUCA
B9: chr14:89338683:89338684:+_ENSG00000165533_ENST00000346301|hu_hu|hu_hu_hu_mus_False|48_58 (ssRNA)
RNA: GGGAGUUCUACAGUCCGACGAUCGUGGUUGUUGUGGACCAGGGCCAGCCUGAAGCAUUGGUGGGCCAAGUUUGUAUCUCCUAUUCCCACAGCUACAUGCCCCAGGUUGUACCAGACAUCAGCUGCCUCUUCUUCAUUUUCAGCCAACAGAGGAUUGAGCAUCA
B10: chr11:6247107:6247108:+_ENSMUSG00000020456_ENSMUST00000003461|mus_mus|motif|central (ssRNA)
RNA: GGGAGUUCUACAGUCCGACGAUCAAACAUAGGUUCGUCCAUCUCAUUGUGGCCAUUUCGUCGAUAACACACCAGAUCAACGGCAACAUCCUUGUGGAAGGUGUUUCUCCACUCAGCUGCCACCUUGCAUACAUACAUGACAGCCAACAGAGGAUUGAGCAUCA
B11: chrX:41029285:41029286:+_ENSG00000124486_ENST00000378308|hu_hu|FALSE|FALSE (ssRNA)
RNA: GGGAGUUCUACAGUCCGACGAUCUGUAUGAGACCAUACCUCCAAGUCAUCAACCUGUCUGCCCUGGUUUGGAAAUCGAACUACAAAAGAGAGGUGUUUACCGCGGAAUGCUCUCGACAUAGGGAGAAUUGUUCUUUCCUCAUGCAACAGAGGAUUGAGCAUCA
B12: chr1:39494447:39494448:+_ENSG00000168653_ENST00000372967|hu_mus|hu_hu_hu_mus_False|18_38 (ssRNA)
RNA: GGGAGUUCUACAGUCCGACGAUCGCACCGAGCGGCGUUCUUAUAGGGCUGUUCUGCGCUUAGGAACAUAAAGUGCCGGUCCAGGCUGAUGCCCAGCCUUUUCUGGAUGUCAAGGAAAGGCAUGGCCCUGCAGUGCCCUUGUCACAACAGAGGAUUGAGCAUCA
B13: chrX:41000244:41000245:+_ENSG00000124486_ENST00000378308|hu_mus|motif|central (ssRNA)
RNA: GGGAGUUCUACAGUCCGACGAUCUGCUUCUUUCUUCAGCUCUUCAUCAGUUAAGUUUUCUAAAAACUGUGGAACCAUUUCGGUUAUUGGAAGAAAGUACUUUUUCACUGUGUGAAGAGUAAGAAACUCAUAGCACUGUCCAAACAACAGAGGAUUGAGCAUCA
B14: chr4:56294251:56294252:-_ENSG00000134852_ENST00000309964|hu_hu|motif|central (ssRNA)
RNA: GGGAGUUCUACAGUCCGACGAUCAACAUAGCACUGAGGUAUUUUUUAUUUUUAAAAUUGAAGGAAACAAAGUCUGGAUCGGAUUAUUUUUACAUUUACAAAAACUGCUACUGCUUGGCUCUUUUGCUAUAAGUUUAGGUUCUGCAACAGAGGAUUGAGCAUCA
B15: chr4:56294251:56294252:-_ENSG00000134852_ENST00000309964|hu_hu|FALSE|FALSE (ssRNA)
RNA: B14 RNA with G80U, G81A
B16: chr1:34870196:34870197:-_ENSMUSG00000037503_ENSMUST00000047534|mus_mus|motif|central (ssRNA)
RNA: GGGAGUUCUACAGUCCGACGAUCUGAGCCCAUCUACUCAUCAGAUUGCAUAAAAAAUUAAAACAGUAUGAAUUUACAUCGGAUUGAACUGGCUUGGGAUGGACAGUCUGCCCGUUCCUUUGUUUUGACACAUAAGUUCCAUGACAACAGAGGAUUGAGCAUCA
B17: 54592465_54592585_3431_3pUTR_ENSMUSG00000005225_ENSMUST00000119706|mouse|control|control (ssRNA)
RNA: GGGAGUUCUACAGUCCGACGAUCUUGCUUGGCUUAAAAUUUUAUUACAAGUGUUUUUAAGAGGCAAGGUCUUGCUAUGUUGUUCAGGUUAAUCUCCAAAUCUUGGGCUCAAAUAAUACUUUACUCUCAUACUUCUGGGUAGCUCAACAGAGGAUUGAGCAUCA
B18: chr1:34870196:34870197:-_ENSMUSG00000037503_ENSMUST00000047534|mus_mus|FALSE|FALSE (ssRNA)
RNA: B16 RNA with G80U, G81A
B19: chr4:17845017:17845018:+_ENSG00000109805_ENST00000514176|hu_mus|hu_hu_hu_mus_False|48_58 (ssRNA)
RNA: GGGAGUUCUACAGUCCGACGAUCGCUCUCUUAACUUGUAUCUUCAUUAAGGAACUCUGCAAGGUUAAGUUUACUUUUUCUAGUGCUGCGGUUUUGGGCUCGUCUGGGUAAUCUCAUCUUCAUUUCUGAUGGUGGUUCAUGAUCCAACAGAGGAUUGAGCAUCA
B20: chr6:114281168:114281169:-_ENSG00000196591_ENST00000368632|hu_hu|hu_hu_hu_mus_True|1_18 (ssRNA)
RNA: GGGAGUUCUACAGUCCGACGAUCUUCCAUUUUUCGGUAUAAACCAUAAUUUAGCAGCAAGUUAUGAGUCAUCCGGAUUCUAUGAGGCUUCAUGGGAUGACCCUGGCCAUAAUAAUAAUUUCCAAUAUCACCAUCAUACUAGAACAACAGAGGAUUGAGCAUCA
B21: 83260623_83262902_554_CDS_ENSMUSG00000031715_ENSMUST00000043359|mouse|control|control (ssRNA)
RNA: GGGAGUUCUACAGUCCGACGAUCUUCUUUUUGCUUUCCAGGUGAUCCAUGAUCAAAUACUUCCUCCAUCUCGGUGUCCGCGGGGCCCGAGCCCGCAGCACACGGAGCCGCGGGCGCCGCGCCGCCCUCGGGGCCGCCUUUGUUCAACAGAGGAUUGAGCAUCA
B22: chr4:86222814:86222815:+_ENSMUSG00000070934_ENSMUST00000091064|mus_mus|FALSE|FALSE (ssRNA)
RNA: GGGAGUUCUACAGUCCGACGAUCGAAUAUUAAAGACAAAUGAUGCAAAAAAAAAAAAAACACCGUAAUUCAGCAUUUUACUAAAGAGCAUUUGGCAUUAUUUCAACGCAUGAGGAGGCUGUGCUUGGGCCCAUCUACUCUUUCCAACAGAGGAUUGAGCAUCA

In the assay the target is T1, UNK ZnF1-3 (human, UniProt Q9C0B0 31-174).
T1 sequence: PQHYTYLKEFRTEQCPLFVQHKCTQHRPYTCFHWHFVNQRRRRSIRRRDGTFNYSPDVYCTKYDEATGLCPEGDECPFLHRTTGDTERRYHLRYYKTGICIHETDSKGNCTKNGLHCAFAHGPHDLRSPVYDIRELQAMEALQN
Kind of assay: nsRBNS (natural sequence RNA bind-n-seq); RBNS binding buffer (assumed for nsRBNS): 25 mM Tris pH 7.5, 150 mM KCl, 3 mM MgCl2, 0.01% Triton X-100, 500 ug/ml BSA, 20 U/ml SUPERase-In, 4 C; UNK is unkempt and MSI1 is Musashi-1; names of the RNAs are library labels; protein concentration not given here; high values mean tight binding.
In the case of B1, the binding signal was 1.52 enrichment R.

Take B2: the binding signal is 0.773 enrichment R.

The molecule B3 yielded a binding signal of 0.859 enrichment R.

Consider B4, for which the binding signal came to 4.8 enrichment R.

Regarding B5, the binding signal was found to be 3.61 enrichment R.

B6 registered a binding signal of 4.2 enrichment R.

In turn, B7 had a binding signal of 1.15 enrichment R.

B8 had a binding signal of 0.624 enrichment R.

In turn, B9 registered a binding signal of 0.726 enrichment R.

For B10, the binding signal was 0.7 enrichment R.

The molecule B11 gave a binding signal of 1.07 enrichment R.

In turn, B12 had a binding signal of 0.685 enrichment R.

In turn, B13 returned a binding signal of 0.545 enrichment R.

As for B14, the binding signal was 3.76 enrichment R.

B15 displayed a binding signal of 4.1 enrichment R.

B16 had a binding signal of 1.36 enrichment R.

B17 displayed a binding signal of 1.3 enrichment R.

Molecule B18 displayed a binding signal of 1.33 enrichment R.

B19: the binding signal is 0.378 enrichment R.

In turn, B20 yielded a binding signal of 1 enrichment R.

For B21, the binding signal was 0.826 enrichment R.

As to B22, the binding signal turned out to be 1.67 enrichment R.

The values are drawn from PMC12136788.
